Where a name gives a salt, the structure may show the parent alone. ± gives the standard deviation.
Key:
Jurkat [1] = assay: mean cell size (FSC-A) relative to DMSO control (fraction of control); higher = larger cells; conditions: 48 h
How it was run: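 Jurkat cells at 600 cells/µl were incubated for 1 h and then treated for 48h with the Enzo Screen-Well FDA Approved Drug Library v2.0 at 25µM, with DMSO at 0.9% (v/v) final. Compounds that reduced counts below 20% of controls were retested in 10-fold dilutions down to 25nM. Cell count and mean cell size, taken as forward scatter area, were measured by flow cytometry relative to solvent-only controls. Each plate carried 6-12 controls, and values are means of 3 biological replicates.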

Jurkat [2] = assay: cell count relative to DMSO control (fraction of control); higher = more cells (less growth inhibition); conditions: 48 h

Structure (SMILES)	mean cell size (Jurkat [1])	cell count (Jurkat [2])
CN[C@@H]1[C@H](O)[C@H](NC)[C@H]2O[C@@]3(O)C(=O)C[C@@H](C)O[C@H]3O[C@@H]2[C@H]1O [Spectinomycin·HCl Pentahydrate] (concentration: 25 µM)	1.05 ± 0.014	0.941 ± 0.16
CCC(=O)OC(OP(=O)(CCCCc1ccccc1)CC(=O)N1C[C@H](C2CCCCC2)C[C@H]1C(=O)O)C(C)C (some centres not stated) [Fosinopril·Na] (concentration: 25 µM)	0.974 ± 0.054	0.562 ± 0.12
C=C(CC)C(=O)c1ccc(OCC(=O)O)c(Cl)c1Cl [Ethacrynic Acid] (concentration: 25 µM)	0.924 ± 0.015	0.453 ± 0.058
COc1ccc(OC)c(C(O)CNC(=O)CN)c1 (configuration not stated) [Midodrine·HCl] (concentration: 25 µM)	0.942 ± 0.065	0.55 ± 0.15
CC1(C)O[C@@H]2C[C@H]3[C@@H]4C[C@H](F)C5=CC(=O)C=C[C@]5(C)[C@@]4(F)[C@@H](O)C[C@]3(C)[C@]2(C(=O)CO)O1 [Fluocinolone Acetonide] (concentration: 25 µM)	0.958 ± 0.037	0.55 ± 0.08
CC(C)N1CCN(c2ccc(OCC3COC(Cn4cncn4)(c4ccc(Cl)cc4Cl)O3)cc2)CC1 (configuration not stated) [Terconazole] (concentration: 25 µM)	0.891 ± 0.017	0.299 ± 0.11
CN1C(=O)CC(C)(c2ccccc2)C1=O (configuration not stated) [Methsuximide] (concentration: 25 µM)	1.03 ± 0.03	0.752 ± 0.068
Nc1ccn([C@H]2CC[C@@H](CO)O2)c(=O)n1 [Zalcitabine (2',3'-Dideoxycytidine)] (concentration: 25 µM)	1.31 ± 0.061	0.336 ± 0.073
Nc1cccc2c1CN(C1CCC(=O)NC1=O)C2=O (configuration not stated) [Lenalidomide] (concentration: 25 µM)	0.951 ± 0.021	1.03 ± 0.11
OCCOCCN1CCN(C2=Nc3ccccc3Sc3ccccc32)CC1 [Quetiapine Fumarate] (concentration: 25 µM)	0.929 ± 0.035	0.534 ± 0.17
CN(C)C(=O)C(CCN1CCC(O)(c2ccc(Cl)cc2)CC1)(c1ccccc1)c1ccccc1 [Loperamide·HCl] (concentration: 25 µM)	0.988 ± 0.033	0.572 ± 0.18
C#CCN[C@@H]1CCc2ccccc21 [Rasagiline Mesylate] (concentration: 25 µM)	1.03 ± 0.024	1.01 ± 0.058
Cc1cc(NS(=O)(=O)c2ccc(N)cc2)no1 [Sulfamethoxazole] (concentration: 25 µM)	0.962 ± 0.036	0.809 ± 0.063
CN[C@H](CC(C)C)C(=O)N[C@H]1C(=O)N[C@@H](CC(N)=O)C(=O)N[C@H]2C(=O)N[C@H]3C(=O)N[C@H](C(=O)N[C@H](C(=O)O)c4cc(O)cc(O)c4-c4cc3ccc4O)[C@H](O)c3ccc(c(Cl)c3)Oc3cc2cc(c3O[C@@H]2O[C@H](CO)[C@@H](O)[C@H](O)[C@H]2O[C@H]2C[C@](C)(N)[C@H](O)[C@H](C)O2)Oc2ccc(cc2Cl)[C@H]1O [Vancomycin·HCl] (concentration: 25 µM)	1.02 ± 0.021	1.19 ± 0.13
CNC(=C[N+](=O)[O-])NCCSCc1csc(CN(C)C)n1 [Nizatidine] (concentration: 25 µM)	0.976 ± 0.011	0.809 ± 0.02
O=C(CCCCCCC(=O)Nc1ccccc1)NO [Vorinostat] (concentration: 250 nM)	0.947 ± 0.035	0.71 ± 0.048
CC1Cc2ccccc2N1NC(=O)c1ccc(Cl)c(S(N)(=O)=O)c1 (configuration not stated) [Indapamide] (concentration: 25 µM)	0.978 ± 0.023	0.497 ± 0.11
C[N+](C)(C)CCOC(=O)CCC(=O)OCC[N+](C)(C)C [Succinylcholine Chloride·2H2O] (concentration: 25 µM)	0.943 ± 0.014	0.908 ± 0.081
CCOc1ccccc1OCCN[C@H](C)Cc1ccc(OC)c(S(N)(=O)=O)c1 [Tamsulosin·HCl] (concentration: 25 µM)	0.988 ± 0.037	0.808 ± 0.079
COc1ccc([C@@H]2Sc3ccccc3N(CCN(C)C)C(=O)[C@@H]2OC(C)=O)cc1 [Diltiazem·HCl] (concentration: 25 µM)	0.959 ± 0.053	0.359 ± 0.13
CC[C@]1(O)C[C@@H]2CN(CCc3c([nH]c4ccccc34)[C@@](C(=O)OC)(c3cc4c(cc3OC)N(C)[C@H]3[C@@](O)(C(=O)OC)[C@H](OC(C)=O)[C@]5(CC)C=CCN6CC[C@]43[C@@H]65)C2)C1 [Vinblastine Sulfate] (concentration: 25 nM)	0.971 ± 0.031	0.0701 ± 0.058

Source: the supplement of paper PMC4709259
